Activity calls are given as the source filed them.
Key:
[1] = system: Plasmodium falciparum Sir2 (PF13_0152, Sir2A); test: pfSir2 binders on small-molecule microarrays, primary screen, biochemical, small-molecule microarray, 635 nm fluorescence (AID 1098); conditions: small-molecule microarray binding, fluorescence 635 nm; higher = more signal;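 also: score merges spot fluorescence intensity with its signal-to-noise ratio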
[2] = small-molecule microarray binders of probe aDKK1, primary screen, biochemical, biotinylated probe, 635/667 nm fluorescence (AID 1099); conditions: higher = more signal;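 also: score merges 667nm spot fluorescence with signal to noise across triplicate slides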
[3] = small-molecule microarray binders of probe aCHRDL2, primary screen, biochemical, biotinylated probe, 635/667 nm fluorescence (AID 1100); conditions: higher = more signal
[4] = splicing luciferase reporter signal modulators, primary screen, spliceosome inhibition project, cell-based, HEK293, splice +/- reporter (AID 1101); conditions: luminescence, 24 h, higher = more signal, called active from +8 up or from −8 down;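 also: HEK293 cells carrying a splicing-competent luciferase reporter gene; test concentration not given here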
[5] = biological target: Fibroblast growth factor 10 (Homo sapiens) (UniProt O15520); test: FGF10 binders on small-molecule microarrays, primary screen, biochemical, small-molecule microarray, 635 nm fluorescence (AID 1102); conditions: FGF10 binding, fluorescence 635 nm, higher = more signal
Chain of Fibroblast growth factor 10 (Homo sapiens) (O15520 whole entry, looked up): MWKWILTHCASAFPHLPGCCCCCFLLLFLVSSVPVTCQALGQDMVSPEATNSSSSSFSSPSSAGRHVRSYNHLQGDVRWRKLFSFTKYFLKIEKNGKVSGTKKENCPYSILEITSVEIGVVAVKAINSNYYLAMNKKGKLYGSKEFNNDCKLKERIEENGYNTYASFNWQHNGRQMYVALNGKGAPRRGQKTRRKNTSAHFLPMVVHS

[6] = system: glycogen synthase kinase-3 (GSK3A per assay name; protocol says GSK3B); test: GSK3 binders on small-molecule microarrays, primary screen, biochemical, small-molecule microarray, 635 nm fluorescence, GSK3A (AID 1103); conditions: small-molecule microarray binding, fluorescence 635 nm; higher = more signal; also: the record names both GSK3A and GSK3B
[7] = biological target: Epidermal growth factor receptor (Homo sapiens) (UniProt P00533); test: EGFR binders on small-molecule microarrays, primary screen, biochemical, small-molecule microarray, 635 nm fluorescence (AID 1104); conditions: EGFR binding, higher = more signal;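 also: score merges 667 nm emission intensity with spot signal to noise over triplicate slides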
Chain of Epidermal growth factor receptor (Homo sapiens) (P00533 whole entry, looked up): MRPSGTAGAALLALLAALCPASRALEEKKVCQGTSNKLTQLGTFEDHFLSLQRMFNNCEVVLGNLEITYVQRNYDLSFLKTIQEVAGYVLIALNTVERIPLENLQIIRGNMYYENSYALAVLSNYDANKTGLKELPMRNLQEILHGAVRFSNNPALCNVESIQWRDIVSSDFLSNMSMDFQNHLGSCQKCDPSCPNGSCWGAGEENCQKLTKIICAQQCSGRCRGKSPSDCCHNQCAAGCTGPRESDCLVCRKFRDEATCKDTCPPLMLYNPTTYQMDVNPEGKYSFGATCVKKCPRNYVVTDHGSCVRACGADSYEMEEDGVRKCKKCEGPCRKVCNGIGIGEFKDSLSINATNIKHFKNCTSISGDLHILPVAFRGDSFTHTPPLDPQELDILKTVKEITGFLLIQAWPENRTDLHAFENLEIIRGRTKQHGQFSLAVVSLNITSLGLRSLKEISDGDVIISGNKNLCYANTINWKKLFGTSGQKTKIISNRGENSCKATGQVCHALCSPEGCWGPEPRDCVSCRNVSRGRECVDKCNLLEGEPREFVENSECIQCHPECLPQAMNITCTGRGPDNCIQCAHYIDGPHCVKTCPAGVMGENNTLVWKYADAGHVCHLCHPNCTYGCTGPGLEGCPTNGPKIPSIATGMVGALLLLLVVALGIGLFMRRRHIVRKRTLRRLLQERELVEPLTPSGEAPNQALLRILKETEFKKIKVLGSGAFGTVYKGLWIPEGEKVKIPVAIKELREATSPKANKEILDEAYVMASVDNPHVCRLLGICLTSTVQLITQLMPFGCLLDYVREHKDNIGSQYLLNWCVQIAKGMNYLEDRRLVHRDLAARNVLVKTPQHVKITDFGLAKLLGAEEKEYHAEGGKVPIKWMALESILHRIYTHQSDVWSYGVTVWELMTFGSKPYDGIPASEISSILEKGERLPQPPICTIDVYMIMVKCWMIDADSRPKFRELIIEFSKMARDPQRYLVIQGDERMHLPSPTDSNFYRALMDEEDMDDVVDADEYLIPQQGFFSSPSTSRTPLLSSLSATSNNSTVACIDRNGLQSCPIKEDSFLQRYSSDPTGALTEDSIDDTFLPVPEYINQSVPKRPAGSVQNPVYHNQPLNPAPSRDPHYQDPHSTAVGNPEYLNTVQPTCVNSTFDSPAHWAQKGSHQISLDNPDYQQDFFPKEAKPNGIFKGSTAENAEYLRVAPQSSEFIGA

[8] = biological target: Follistatin-related protein 3 (Homo sapiens) (UniProt O95633); test: FSTL3 binders on small-molecule microarrays, primary screen, biochemical, small-molecule microarray, 635 nm fluorescence (AID 1105); conditions: FSTL3 binding, higher = more signal;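 also: score merges emission near 667 nm and signal to noise per printed spot across three slides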
Chain of Follistatin-related protein 3 (Homo sapiens) (O95633 whole entry, looked up): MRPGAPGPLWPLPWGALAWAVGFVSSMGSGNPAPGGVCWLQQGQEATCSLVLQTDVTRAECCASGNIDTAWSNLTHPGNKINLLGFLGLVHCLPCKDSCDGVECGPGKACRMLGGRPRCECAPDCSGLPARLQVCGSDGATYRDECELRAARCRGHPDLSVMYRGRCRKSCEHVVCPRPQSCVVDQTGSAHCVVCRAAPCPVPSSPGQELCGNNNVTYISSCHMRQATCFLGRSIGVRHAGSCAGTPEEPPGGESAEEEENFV

[9] = biological target: Dickkopf-related protein 1 (Homo sapiens) (UniProt O94907); test: DKK1 binders on small-molecule microarrays, primary screen, biochemical, small-molecule microarray, 635 nm fluorescence scan (AID 1106); conditions: DKK1 binding, higher = more signal;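 also: score merges emission near 667 nm with signal to noise over three replicate slides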
Chain of Dickkopf-related protein 1 (Homo sapiens) (O94907 whole entry, looked up): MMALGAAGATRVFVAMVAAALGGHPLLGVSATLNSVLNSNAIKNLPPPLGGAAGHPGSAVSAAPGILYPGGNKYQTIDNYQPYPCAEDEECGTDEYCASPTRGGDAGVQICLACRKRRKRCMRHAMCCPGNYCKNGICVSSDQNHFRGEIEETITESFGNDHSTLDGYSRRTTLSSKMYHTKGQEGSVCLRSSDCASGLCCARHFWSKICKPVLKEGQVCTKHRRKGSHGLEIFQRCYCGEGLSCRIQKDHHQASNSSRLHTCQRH

[10] = system: Inhibin beta A chain (activin A); test: INHBA (activin A) binders on microarrays, primary screen, biochemical, small-molecule microarray, 635 nm fluorescence scan (AID 1107); conditions: small-molecule microarray binding, higher = more signal;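 also: mouse activin A protein probed at 4.33 µg/mL on printed slides; score merges bound-protein fluorescence near 667 nm with spot signal-to-noise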
[11] = system: Human papillomavirus type 1a protein E7 (residues 44-93); test: HPV1a E7 fragment binders on microarrays, primary screen, biochemical, small-molecule microarray, residues 44-93, 635 nm fluorescence (AID 1108); conditions: small-molecule microarray binding, fluorescence 635 nm; higher = more signal;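 also: E7 fragment applied at 1 µg/mL in TBST for 1 h at 4 C; score combines spot fluorescence with its signal to noise ratio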
[12] = modulators of HCV replicon luciferase signal, primary screen, HCV replication inhibitor project, Huh7 cells, luciferase reporter (AID 1109); conditions: 48 h, higher = more signal;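 also: huh7 hepatoma cells harbouring a luciferase neomycin HCV replicon reporter; luciferase luminescence as measure of HCV replicon replication; test concentration not given here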
[13] = biological target: Left-right determination factor 2 (Homo sapiens) (UniProt O00292); test: LEFTY2 binders on small-molecule microarrays, primary screen, biochemical, small-molecule microarray, 635 nm fluorescence scan (AID 1110); conditions: LEFTY2 binding, higher = more signal
Chain of Left-right determination factor 2 (Homo sapiens) (O00292 whole entry, looked up): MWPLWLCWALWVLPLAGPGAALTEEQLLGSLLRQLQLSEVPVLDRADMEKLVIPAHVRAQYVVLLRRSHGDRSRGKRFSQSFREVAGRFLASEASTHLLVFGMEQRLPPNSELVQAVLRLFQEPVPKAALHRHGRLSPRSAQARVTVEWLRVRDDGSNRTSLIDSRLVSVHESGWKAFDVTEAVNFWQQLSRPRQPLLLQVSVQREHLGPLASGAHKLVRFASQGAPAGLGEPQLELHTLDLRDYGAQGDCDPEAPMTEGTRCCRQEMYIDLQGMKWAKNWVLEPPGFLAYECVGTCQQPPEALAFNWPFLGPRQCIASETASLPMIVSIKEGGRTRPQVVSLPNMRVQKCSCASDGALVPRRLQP

[14] = biological target: Calmodulin-1 (Homo sapiens) (UniProt P0DP23); test: CALM1 binders on microarrays, EGTA buffer, profiling panel, biochemical, small-molecule microarray, Cy5-labelled CALM1 (AID 1111); conditions: Cy5-CALM1 binding fluorescence, higher = more signal;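 also: labelled calmodulin applied in Tris saline Tween buffer holding calcium plus EGTA and DTT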
[15] = biological target: Calmodulin-1 (Homo sapiens) (UniProt P0DP23); test: calcium-bound CALM1 binders on microarrays, profiling panel, artefact control for SMM control-protein annotation, biochemical, small-molecule microarray, Cy5-labelled CALM1, plus calcium (AID 1112); conditions: Cy5-CALM1 binding fluorescence, higher = more signal;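 also: score merges spot fluorescence with signal to noise from triplicate slides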
[16] = small-molecule microarray binders of probe aWnt5a, primary screen, biochemical, biotinylated probe, 635/667 nm fluorescence (AID 1113); conditions: higher = more signal;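 also: score merges 667 nm fluorescence intensity with signal-to-noise per printed feature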
[17] = small-molecule microarray binders of probe aShh, primary screen, biochemical, biotinylated probe, 635/667 nm fluorescence (AID 1114); conditions: higher = more signal;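 also: probe is biotin-labelled aShh protein from a stem cell growth factor screen; measures binding of labelled protein to compounds printed on the slide; score merges feature fluorescence at 667 nm with signal-to-noise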
[18] = small-molecule microarray binders of probe aNog, primary screen, biochemical, biotinylated probe, 635/667 nm fluorescence (AID 1115); conditions: higher = more signal;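 also: probe is biotinylated aNog protein used at 0.15 µg/mL for 1 h at 4 C; z-score combines 667 nm fluorescence of each spot with its signal to noise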
[19] = biological target: Torsin-1A-interacting protein 1 (Homo sapiens) (UniProt Q5JTV8); test: LAP1 binders from COS7 cell lysate, primary screen, small-molecule microarray, 635/667 nm fluorescence (AID 1116); conditions: COS7-hLAP1 lysate binding, 635 nm fluorescence, higher = more signal
Chain of Torsin-1A-interacting protein 1 (Homo sapiens) (Q5JTV8 whole entry, looked up): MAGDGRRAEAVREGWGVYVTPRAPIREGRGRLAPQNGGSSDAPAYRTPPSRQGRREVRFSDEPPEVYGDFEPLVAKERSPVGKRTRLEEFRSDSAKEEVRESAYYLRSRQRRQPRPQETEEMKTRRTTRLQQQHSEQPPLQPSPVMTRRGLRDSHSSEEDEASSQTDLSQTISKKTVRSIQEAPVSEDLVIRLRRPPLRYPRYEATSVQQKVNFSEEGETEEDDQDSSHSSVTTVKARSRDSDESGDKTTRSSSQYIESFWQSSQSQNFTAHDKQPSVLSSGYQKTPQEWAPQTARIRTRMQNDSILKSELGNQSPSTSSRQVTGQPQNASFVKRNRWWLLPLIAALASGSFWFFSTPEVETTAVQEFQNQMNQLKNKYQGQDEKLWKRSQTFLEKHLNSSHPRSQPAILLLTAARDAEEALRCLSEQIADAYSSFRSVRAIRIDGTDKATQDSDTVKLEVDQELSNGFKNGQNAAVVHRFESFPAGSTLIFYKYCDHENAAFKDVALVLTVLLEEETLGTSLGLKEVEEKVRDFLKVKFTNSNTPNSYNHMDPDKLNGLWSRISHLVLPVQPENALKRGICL

[20] = biological target: Alpha-bungarotoxin (Bungarus multicinctus) (UniProt P60615); test: alpha-bungarotoxin binders on microarray, profiling panel, artefact control for SMM control protein annotation, biochemical, small-molecule microarray, Alexa647 label, 635/667 nm fluorescence (AID 1117); conditions: alpha-BTX-A647 binding fluorescence, higher = more signal
Chain of Alpha-bungarotoxin (Bungarus multicinctus) (P60615 whole entry, looked up): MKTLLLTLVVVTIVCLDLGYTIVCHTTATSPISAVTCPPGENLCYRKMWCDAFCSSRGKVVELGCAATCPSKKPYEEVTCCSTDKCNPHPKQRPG

Structure (SMILES) | composite z-score [1] | composite z-score [2] | composite z-score [3] | z-score [4] | composite z-score [5] | composite z-score [6] | composite z-score [7] | composite z-score [8] | composite z-score [9] | composite z-score [10] | composite z-score [11] | z-score [12] | composite z-score [13] | composite z-score [14] | composite z-score [15] | composite z-score [16] | composite z-score [17] | composite z-score [18] | composite z-score [19] | composite z-score [20]
CCOc1cc(C(O)C2C=CC3C(=O)N(c4ccccc4)C(=O)C3N2Nc2ccc(C(C)C)cc2)ccc1O (stereo not given) | 1.5 | 0.712 | 1.01 | 0.21 (inactive) | 0.726 | 1.05 | 0.147 | 0.912 | -0.332 | 0.73 | 1.45 | -0.517 | -0.211 | 0.983 | -0.0316 | 0.0433 | -0.0119 | 1.2 | -0.102 | 1.91
CN1C(=O)C2C=CC(C(O)c3ccccc3)N(N3CCCCC3)C2C1=O (stereo not given) | 1.75 | 0.159 | 0.846 | 0.651 (inactive) | 1.26 | 0.83 | -0.0247 | 0.494 | 0.0514 | 0.932 | 0.876 | -0.379 | -0.203 | 0.0777 | -0.102 | 0.28 | 0.108 | -0.52 | 0.411 | 0.464
COCC(=C=CC[C@H](O)c1cccc(OCCO)c1)C[C@H](O)c1cc(Cl)cc(Cl)c1O | 0.516 | -0.0921 | -0.174 | 0.102 (inactive) | 1.55 | 1.17 | 0.331 | 0.785 | 0.551 | 0.712 | 1.37 | -0.566 | 0.578 | -0.0781 | -0.821 | -0.0478 | 0.0639 | -0.328 | 1.12 | 0.0872
COCCOC(=O)N1C(=O)[C@@]2(c3ccccc31)[C@H](C(=O)N1CCc3cc(OC)c(OC)cc3C1)[C@H]1C(=O)O[C@H](c3ccccc3)[C@H](c3ccccc3)N1[C@@H]2c1ccc(O)cc1 | 1.38 | 0.0664 | 0.299 | 0.251 (inactive) | 0.375 | 0.691 | 0.431 | 0.671 | 0.503 | 0.407 | 1.13 | -0.515 | 0.337 | 1.38 | 0.116 | -0.0125 | -0.0769 | 0.511 | 1.94 | 1.65
CN1C(=O)C2C=CC(C(O)c3ccc(F)cc3)N(N(c3ccccc3)c3ccccc3)C2C1=O (stereo not given) | 1.46 | 0.303 | 1.03 | 1.9 (inactive) | 0.103 | 0.0581 | -0.329 | 0.549 | -0.742 | 0.984 | 1.11 | -0.0952 | -0.698 | 0.49 | -0.235 | -0.0236 | -0.152 | -0.55 | 0.154 | 0.633
C=CC[C@]1(C(N)=O)COC(c2ccc(OCCCO)cc2)=N1 | -0.171 | -0.145 | 0.381 | -0.359 (inactive) | 0.577 | -0.557 | 0.0704 | -0.235 | -0.314 | 0.927 | -0.287 | -0.243 | 0.237 | -0.257 | -0.296 | -0.0899 | -0.0793 | 0.0519 | 0.837 | 1.37
C=CCN1C(=O)[C@]2(Cc3ccccc3)N=C(c3ccc(OCCCO)cc3)O[C@@H]2c2ccccc21 | 1.16 | 0.0729 | 0.795 | -1.37 (inactive) | 0.755 | 1.27 | 0.781 | 0.878 | 0.547 | 1.13 | 1.45 | -1.84 | 0.993 | 0.893 | -0.672 | -0.0519 | 0.531 | -0.802 | 0.251 | 1.04
C=CC1c2cc(O)c(OC)cc2CCN1Cc1cccc(OC(F)(F)F)c1 (stereo not given) | -0.128 | -0.0819 | 0.516 | -0.918 (inactive) | -0.438 | -0.765 | -0.417 | 0.0396 | -0.0102 | 1.64 | 0.625 | -1.79 | -0.154 | 0.667 | -0.566 | -0.175 | -0.0146 | -0.483 | 0.828 | 0.39
Cc1ccc(S[C@]2(C(=O)O)CC(=O)N(Cc3ccccc3C(F)(F)F)[C@@H]2c2ccc(CO)cc2I)cc1 | -0.135 | -0.537 | 0.337 | -1.15 (inactive) | -0.39 | -0.518 | -1.11 | -1 | -1.28 | 1.16 | 0.4 | -1.26 | -1.66 | -0.633 | -0.711 | -0.12 | -0.315 | -0.322 | -0.327 | -0.247
CS(=O)(=O)CCOC(=O)C1=CC(CCCO)=CC(C2CC2)N(Cc2cc3c(cc2Br)OCO3)C=C1C(=O)OCCS(C)(=O)=O (stereo not given) | 0.405 | 0.049 | 0.49 | 1.22 (inactive) | 0.615 | 0.28 | -0.0183 | 0.258 | 0.322 | 1.33 | 1.07 | -1.2 | -0.0224 | 0.331 | -0.0113 | -0.0192 | -0.0035 | 0.357 | 1.11 | 0.598
C=CCN1C(=O)[C@]2(O[C@H](CCO)[C@@H]([Si](C)(C)c3ccc(OC)cc3)[C@@H]2C)c2cc(N(C=O)c3ccccc3)ccc21 | 0.465 | -0.128 | 0.348 | -2.19 (inactive) | -0.0285 | -0.116 | -0.414 | -0.0666 | -0.113 | 0.407 | -0.823 | -5.14 | -0.155 | 0.393 | 0.217 | -0.096 | 0.0684 | 0.337 | 0.753 | 0.607
NCCCCCNC(=O)[C@H]1C[C@H]2C(=O)N[C@@H](Cc3ccccc3)C(=O)N2[C@H]1c1cccc(OCCO)c1 | 0.0864 | 1.15 | 0.942 | -0.365 (inactive) | -0.0314 | 0.213 | 0.0441 | 0.6 | 0.4 | 1.34 | 0.509 | -0.82 | 0.115 | 1.85 | 1.06 | 0.0328 | 0.246 | 0.296 | 2.09 | 2.07
O=C1OCCC/C=C\[C@H]2OC34C=CCN(c5ccc6ccccc6c5)C(=O)[C@H]3N(CCCCCO)C(=O)[C@@H]4C12 (stereo not given in full) | 0.227 | -0.319 | 0.364 | -0.447 (inactive) | -0.862 | -1.35 | -0.756 | -0.613 | -0.974 | 0.633 | -2.53 | -0.57 | -1.07 | -0.381 | -0.645 | -0.28 | 0.0141 | -0.0428 | -1.28 | -0.23
COC(=O)c1c2oc(c1C(=O)OC)C(=O)NC1(CCCCC1)c1cn(nn1)C[C@H](Cc1ccccc1)NC(=O)N[C@H](CO)CC2 | -0.856 | 0.0173 | -0.709 | -0.365 (inactive) | 1.15 | 0.386 | 0.0053 | 0.34 | 0.25 | -0.007 | 0.973 | -0.791 | 0.23 | 0.0166 | -0.396 | -0.0955 | -0.237 | -0.321 | 0.227 | 0.531
C=CC[C@@]1(C(=O)N2CCCCC2)N=C(c2ccc(OCCCO)cc2)O[C@@H]1c1ccccc1CN=[N+]=[N-] | 1.23 | 0.952 | 1.04 | -0.431 (inactive) | 0.666 | -0.0684 | 0.17 | 1.15 | -0.187 | 0.711 | 1.48 | -2.39 | 0.0868 | 1.75 | 0.797 | 0.104 | 0.57 | 1.18 | 1.76 | 2.05

— PubChem BioAssay
